FMDV antiviral = antivirals against foot and mouth disease virus | FMDV antiviral cell-based qHTS | 410,000 tested, 1.2% active | AID 1159524 | Potency, µM (highest dose often 57.9 µM), for the others: at the highest dose activity change, negative = inhibition, hits mostly inhibitors; calls by dose curve; tested in HEK293T cells; also: read-out not given here; potency is read from the fitted curve at half-maximal effect; % is scaled to controls: 0 for no effect and ±100 for the full control effect; nearly all actives have a fitted effect of over 45% in size
SARS PLP yeast = inhibitors of SARS-CoV papain-like protease in yeast. S. cerevisiae expressing SARS-CoV PLpro, growth rescue. Potency, µM (highest dose often 32.9 µM), without a hit: at the highest dose activity, positive = growth rescue, hits mostly activators. 330,000 tested, 0.19% active. AID 485353; calls by dose curve; also: potency is read from the fitted curve at half-maximal effect; 0% is about no effect; nearly all actives have a fitted effect of over 55% in size
HCV inhibitor = blocks hepatitis C virus | 340,000 tested, 3.4% active | Huh7.5.1 HCVcc-Cre infection, luciferase reporter, 44 h | Potency, µM (series often up to 41.8 µM), for inactives: at the highest dose activity change, negative = inhibition, hits mostly inhibitors | AID 651820; active = well fitted inhibition curve with a large enough effect; inconclusive = small, poorly fitted or top-dose-only effect, or another doubt; inactive = no such curve, though single readings can be large or run the other way; also: potency is read from the fitted curve at half-maximal effect; % is scaled to controls: 0 for no effect and ±100 for the full control effect
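Seed cells (1,000/well) for 4 h; treat with compound and infect with HCVcc-Cre, moi about 0.5. Incubate 44 h, then detect luciferase activity.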
LASV entry inh = inhibitors of Lassa virus binding or cell entry; 300,000 tested, 1.2% active; Potency, µM (doses to about 37.9 µM), for inactives: top-dose activity change, negative = inhibition, most hits filed as inhibitors; Lassa virus pseudotype entry inhibition, cell reporter; calls by dose curve; tested in HEK293 cells; also: potency is read from the fitted curve at half-maximal effect; % is scaled to controls: 0 for no effect and ±100 for the full control effect; nearly all actives have a fitted effect of over 50% in size
HCMV inh = human cytomegalovirus inhibition | HFF cells, HCMV-luciferase reporter, 72 h; active compounds read low | activity change, negative = inhibition, % at 57.5 µM | 410,000 tested, 4.5% active; in the data active = activity change below about -60%; inconclusive = no clear call, values can overlap the other calls; inactive = above about -39%; also: % is scaled to controls: 0 for no effect and ±100 for the full control effect
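Inhibition of viral replication was scored as loss of reporter luminescence in HFFs infected with HCMV-luciferase (MOI 1 PFU/cell) for 72 h; compounds tested at 2 doses, normalized to buffer and Salinomycin controls.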
MARV entry inh = blocks Marburg virus binding to or entry into cells | AID 540276 | Marburg virus pseudotyped entry inhibition, cell reporter | Potency, µM (doses to about 37.8 µM), for inactives: top-dose activity change, negative = inhibition, most hits filed as inhibitors | 300,000 tested, 1.8% active; calls by dose curve; tested in HEK293 cells; also: potency is read from the fitted curve at half-maximal effect; % is scaled to controls: 0 for no effect and ±100 for the full control effect
Active calls of the source: *; ? = inconclusive; nt = no result given; ! = a repeat was not active; [ ] = remark or other dose. An excerpt weighted towards active compounds, which were near 8% of everything screened.

SMILES | FMDV antiviral | SARS PLP yeast | HCV inhibitor | LASV entry inh | HCMV inh | MARV entry inh
O=C(NC(c1ccccc1)c1ccc2ccccc2n1)C1CCN(CCOc2ccc(Cl)cc2)CC1 (stereo unspecified) | 32µM* | nt | nt | nt | -11 | nt
CCCCSc1nc(-c2ccc(OC)cc2)ccc1C#N | -4% | nt | nt | 5%[46.1 µM] | 2 | ?
Clc1cccc(OCCN2CCN(CCOc3cccc(Cl)c3)CC2)c1 | ? | -30% | ? | ? | -96* | ?
c1cncc(-c2nc(NCCCN3CCOCC3)c3c4c(sc3n2)CCC4)c1 | -2% | -2% | ? | ? | 0 | 10µM*
CCOc1ccc(NC(=O)COc2ccc(-n3cnnn3)cc2)cc1 | -3% | -2% | -8% | nt | -8 | nt
CC(=O)Oc1ccc(C(=O)Cc2ccc3ccccc3n2)c(O)c1C | 27% | 14% | ? | 13% | 4 | 4%
CCn1c(=O)cc(OCC(=O)N2CCN(c3ccc(C)cc3)C(C)C2)c2ccccc21 (stereo unspecified) | 35µM* | nt | nt | ? | -20 | ?
Cc1ccc2c(c1)C(c1ccc(F)cc1)N(C(=O)C(C)C)CC(=O)N2 (stereo unspecified) | 8.9µM* | nt | nt | 13%[46.1 µM] | -105* | 6%[46.1 µM]
COc1ccc(CN2CCN(C(C)C(=O)N(C)Cc3cccc(F)c3)CC2)cc1OC (stereo unspecified) | -29% | 1% | ? | nt | -102* | nt
CCCn1c(=O)c(Cc2ccccc2)c(O)c2ccccc21 | -15% | 19% | 12% | 9% | 7 | ?
CCC1CN(C(=O)Nc2ccc(C)cc2)c2cc(C)ccc2O1 (stereo unspecified) | 9% | -1% | ? | ? | -11 | 11µM*
COc1cccc(-c2nc(CS(=O)(=O)CC(=O)NC3CCCc4ccccc43)c(C)o2)c1 (stereo unspecified) | -7% | -3% | 11µM* | nt | ? | nt
CC(C)Cc1ccc(C2=CSC3=NCCN23)cc1 | -16% | nt | 11µM* | ? | 22 | ?
CCOC(=O)c1ccc(NC(=S)N2CCCC(C)C2)cc1 (stereo unspecified) | 60% | -1% | -2% | -17% | ? | 18%[46.1 µM]
O=C(Cn1ncc(Cl)c(Cl)c1=O)NCC1CCCCC1 | 28µM* | -32% | 2.8µM* | 18µM* | -101* | ?
O=C(NC1CCCCC1)C(c1ccccc1)N(Cc1ccc2c(c1)OCO2)C(=O)c1cnsn1 (stereo unspecified) | 8% | -4% | 4% | ? | -36 | 11µM*
COc1ccc2[nH]cc(CCN=C(NC(=O)c3ccccc3OC)Nc3nc(C)cc(C)n3)c2c1 | ? | nt | nt | ? | -96* | ?
NC(=O)COC(=O)c1ccc(-c2ccccc2)cc1 | 23% | -1% | 7% | 11%[46.1 µM] | -62* | 0%[46.1 µM]
N/C(=N\OC(=O)c1cccc(Br)c1)c1ccccc1 | 16% | 0% | 11µM* | 6% | 264 | ?
Cc1ccc(C)c(NC(=O)Nc2nnc(N(CC(C)C)CC(C)C)s2)c1 | -17% | nt | nt | 10%[46.1 µM] | -26 | 21%[46.1 µM]
Cc1cccc(NC(=O)CSc2nc(-c3cccs3)cc(C(F)(F)F)c2C#N)c1C | 3% | nt | nt | 5%[46.1 µM] | 6 | nt
O=S(=O)(c1cccs1)N1CCN(c2ccc(Cl)cc2)CC1 | -6% | 3% | -6% | -12%[46.1 µM] | -35 | 6%[46.1 µM]
COc1ccc(NC(=O)CCC(=O)c2cccs2)cc1S(=O)(=O)Nc1ccc(Cl)cc1 | 9% | -4% | -21% | 6% | 68 | -42%
O=C(Nc1ccc(S(=O)(=O)N2CCCC2)cc1)c1ccc(OCC2CCCO2)cc1 (stereo unspecified) | 18µM* | -4% | 11µM* | -6% | -88* | ?
O=C(Nc1ccc(Cl)c(Cl)c1)c1cccnc1 | 37% | -8% | 3% | nt | 61 | nt
CCNS(=O)(=O)c1ccc(NC(=O)Nc2cc(C)ccc2OC)cc1 | 5% | 0% | 13µM* | nt | -15 | nt
CCNC(=O)COC(=O)c1cc(C)n(-c2ccccc2)c1C | -2% | 1% | 7% | 5%[46.1 µM] | 2 | 4%[46.1 µM]
CC(=O)Nc1ccc(NC(=O)C2CCN(c3ccc(C(F)(F)F)cn3)CC2)cc1 | -27% | -1% | 13µM* | 10%[46.1 µM] | -67* | -9%[46.1 µM]

Screening data: PubChem BioAssay, National Center for Advancing Translational Sciences (NCATS)
